This passage reports binding signal results from paper PMC7862700, “An all-to-all approach to the identification of sequence-specific readers for epigenetic DNA modifications on cytosine”.

Holding throughout (experiment): DAPPL (digital affinity profiling via proximity ligation, sequencing); 10 mM Tris-HCl pH 7.5, 50 mM NaCl, 1 mM DTT, 4% glycerol, room temperature, 30 min; GST-TFs on glutathione beads, 16-mer random dsDNA library, 0.1% formaldehyde crosslink after washing; high values mean tight binding
The target in experiment [1] is T1, FEV (Homo sapiens, UniProt Q99581 1-238).
T1 sequence: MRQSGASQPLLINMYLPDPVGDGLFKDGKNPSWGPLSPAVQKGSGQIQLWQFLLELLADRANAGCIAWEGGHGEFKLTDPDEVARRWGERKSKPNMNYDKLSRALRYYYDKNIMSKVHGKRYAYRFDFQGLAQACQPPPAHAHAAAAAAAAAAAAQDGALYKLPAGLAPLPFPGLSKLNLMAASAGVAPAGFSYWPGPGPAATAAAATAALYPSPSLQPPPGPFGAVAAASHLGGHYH
Particulars: protein: recombinant; tags: N-terminal GST; dsDNA, one strand shown. The essentials: (§1)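 After expression in yeast as GST fusions, human transcription factors were bound to glutathione beads, DNA-barcoded and mixed with a tag-only sample. The pools were incubated with 200 nmole of a 16-mer random double-stranded DNA library in Tris/NaCl/DTT/glycerol buffer (30 min, room temperature), washed and crosslinked with 0.1% formaldehyde. Proximity ligation with BsaI/T4 ligase ran for 1 h at 37 °C, before PCR amplification and sequencing on an Illumina NextSeq500. Binding signal is a hexamer's read frequency for a factor divided by its frequency for the tag-only sample.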

Experiment [2] concerns the target ETV5 (Homo sapiens, UniProt P41161 1-510). The note with it: protein: recombinant; tags: N-terminal GST; dsDNA, one strand shown. The method, boiled down: as §1
The target in experiment [3] is HSF1 (Homo sapiens, UniProt Q00613 1-529). The note with it: protein: recombinant; tags: N-terminal GST; chain copies: 3; dsDNA, one strand shown. The method, boiled down:
as §1

The target in experiment [4] is T2, SPIC (Homo sapiens, UniProt Q8N5J4 1-248).
T2 sequence: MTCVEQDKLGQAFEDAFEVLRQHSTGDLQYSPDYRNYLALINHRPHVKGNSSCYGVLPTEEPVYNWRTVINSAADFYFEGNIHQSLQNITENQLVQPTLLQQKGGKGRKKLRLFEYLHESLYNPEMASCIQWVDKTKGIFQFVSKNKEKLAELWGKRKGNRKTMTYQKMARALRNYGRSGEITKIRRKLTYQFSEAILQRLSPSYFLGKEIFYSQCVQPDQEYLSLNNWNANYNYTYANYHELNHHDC
The note with it: protein: recombinant; tags: N-terminal GST; dsDNA, one strand shown. The essentials:
as §1

Experiment [5] deals with ELF4 (Homo sapiens, UniProt Q99607 1-663). Particulars: protein: recombinant; tags: N-terminal GST; dsDNA, one strand shown. The essentials: as §1
For experiment [6], the target named is T3, ELK4 (Homo sapiens, UniProt P28324-2 1-405).
T3 sequence: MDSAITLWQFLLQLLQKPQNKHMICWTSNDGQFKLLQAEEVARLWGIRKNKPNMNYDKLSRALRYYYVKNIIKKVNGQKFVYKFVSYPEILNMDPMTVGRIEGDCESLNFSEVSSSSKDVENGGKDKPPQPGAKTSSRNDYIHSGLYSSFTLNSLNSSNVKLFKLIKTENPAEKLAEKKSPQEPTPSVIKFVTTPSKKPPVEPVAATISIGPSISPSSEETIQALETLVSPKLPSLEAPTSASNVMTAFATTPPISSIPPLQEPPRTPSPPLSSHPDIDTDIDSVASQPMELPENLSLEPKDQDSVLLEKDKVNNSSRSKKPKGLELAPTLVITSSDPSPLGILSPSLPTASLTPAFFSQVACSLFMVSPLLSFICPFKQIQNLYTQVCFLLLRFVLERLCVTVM
The note with it: protein: recombinant; tags: N-terminal GST; dsDNA, one strand shown. The method, boiled down:
as §1

The target in experiment [7] is T4, ETV2 (Homo sapiens, UniProt O00321 1-342).
T4 sequence: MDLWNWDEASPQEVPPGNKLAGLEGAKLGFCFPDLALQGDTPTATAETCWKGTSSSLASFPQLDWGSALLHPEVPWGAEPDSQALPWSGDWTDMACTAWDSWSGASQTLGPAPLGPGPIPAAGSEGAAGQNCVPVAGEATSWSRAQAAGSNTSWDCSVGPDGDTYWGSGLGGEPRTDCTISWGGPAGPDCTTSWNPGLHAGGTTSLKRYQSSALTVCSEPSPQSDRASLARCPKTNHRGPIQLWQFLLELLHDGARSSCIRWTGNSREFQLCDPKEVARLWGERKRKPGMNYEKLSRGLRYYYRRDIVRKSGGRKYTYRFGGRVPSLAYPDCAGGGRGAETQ
The note with it: protein: recombinant; tags: N-terminal GST; dsDNA, one strand shown. The essentials: as §1

For experiment [8], the target named is T5, ELF3 (Homo sapiens, UniProt P78545 1-371).
T5 sequence: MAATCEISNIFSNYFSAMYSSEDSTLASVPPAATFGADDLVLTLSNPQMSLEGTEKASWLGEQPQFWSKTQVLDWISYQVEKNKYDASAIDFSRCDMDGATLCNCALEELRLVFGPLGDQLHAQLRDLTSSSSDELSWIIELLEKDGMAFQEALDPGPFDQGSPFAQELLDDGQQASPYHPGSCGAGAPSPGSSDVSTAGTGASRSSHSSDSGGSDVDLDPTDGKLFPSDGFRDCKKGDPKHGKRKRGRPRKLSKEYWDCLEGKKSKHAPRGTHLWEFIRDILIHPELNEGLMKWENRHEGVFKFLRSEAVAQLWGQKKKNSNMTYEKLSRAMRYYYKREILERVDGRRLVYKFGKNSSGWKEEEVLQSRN
Particulars: protein: recombinant; tags: N-terminal GST; dsDNA, one strand shown. The method, boiled down: as §1

Experiment [9] concerns the target CRX (Homo sapiens, UniProt O43186 1-299). The note with it: protein: recombinant; tags: N-terminal GST; dsDNA, one strand shown. The method, boiled down: as §1
In experiment [10] the target is ETV1 (Homo sapiens, UniProt P50549 1-477). The note with it: protein: recombinant; tags: N-terminal GST; dsDNA, one strand shown. The essentials: as §1
The target of experiment [11] is T6, ERF (Homo sapiens, UniProt P50548 1-548).
T6 sequence: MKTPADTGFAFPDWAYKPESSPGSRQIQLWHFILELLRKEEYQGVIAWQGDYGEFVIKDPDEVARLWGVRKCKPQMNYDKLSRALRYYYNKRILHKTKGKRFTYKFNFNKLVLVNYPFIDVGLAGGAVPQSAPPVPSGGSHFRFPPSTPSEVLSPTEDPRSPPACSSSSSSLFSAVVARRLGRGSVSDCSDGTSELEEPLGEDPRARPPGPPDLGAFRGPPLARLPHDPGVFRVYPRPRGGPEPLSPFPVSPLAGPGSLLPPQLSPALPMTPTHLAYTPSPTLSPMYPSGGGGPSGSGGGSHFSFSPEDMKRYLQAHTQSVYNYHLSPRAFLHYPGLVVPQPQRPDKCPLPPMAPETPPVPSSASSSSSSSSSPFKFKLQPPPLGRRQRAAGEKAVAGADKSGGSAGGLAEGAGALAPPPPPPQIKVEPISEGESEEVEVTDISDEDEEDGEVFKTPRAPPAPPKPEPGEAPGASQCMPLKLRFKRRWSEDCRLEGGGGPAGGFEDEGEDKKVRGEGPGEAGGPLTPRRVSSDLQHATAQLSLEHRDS
Particulars: protein: recombinant; tags: N-terminal GST; dsDNA, one strand shown. The essentials:
as §1

Experiment [12] has as its target T7, ETV3L (Homo sapiens, UniProt Q6ZN32 1-361).
T7 sequence: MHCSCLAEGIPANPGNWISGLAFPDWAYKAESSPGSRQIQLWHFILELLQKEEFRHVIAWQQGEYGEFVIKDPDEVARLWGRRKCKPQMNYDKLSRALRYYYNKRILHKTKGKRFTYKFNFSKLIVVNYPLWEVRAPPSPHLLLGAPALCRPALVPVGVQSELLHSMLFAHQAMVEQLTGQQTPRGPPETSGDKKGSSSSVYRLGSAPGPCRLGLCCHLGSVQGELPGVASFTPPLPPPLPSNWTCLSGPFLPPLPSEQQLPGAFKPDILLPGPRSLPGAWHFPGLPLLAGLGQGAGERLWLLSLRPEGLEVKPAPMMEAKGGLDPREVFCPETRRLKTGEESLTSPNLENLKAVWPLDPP
The note with it: protein: recombinant; tags: N-terminal GST; dsDNA, one strand shown. The essentials: as §1

The target in experiment [13] is T8, ETS2 (Homo sapiens, UniProt P15036 1-469).
T8 sequence: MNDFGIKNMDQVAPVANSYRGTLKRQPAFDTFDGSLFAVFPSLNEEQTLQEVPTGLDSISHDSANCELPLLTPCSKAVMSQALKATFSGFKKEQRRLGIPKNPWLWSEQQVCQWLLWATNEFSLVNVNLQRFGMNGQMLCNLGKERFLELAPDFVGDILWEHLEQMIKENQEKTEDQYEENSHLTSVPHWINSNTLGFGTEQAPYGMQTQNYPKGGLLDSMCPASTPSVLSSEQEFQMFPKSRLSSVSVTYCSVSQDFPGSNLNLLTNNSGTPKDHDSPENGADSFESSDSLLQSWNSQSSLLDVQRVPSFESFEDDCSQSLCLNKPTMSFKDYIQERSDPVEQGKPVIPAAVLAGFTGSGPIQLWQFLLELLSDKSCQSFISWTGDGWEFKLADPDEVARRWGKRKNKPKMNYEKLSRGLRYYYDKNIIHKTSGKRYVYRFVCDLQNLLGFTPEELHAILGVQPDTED
The note with it: protein: recombinant; tags: N-terminal GST; dsDNA, one strand shown. The method, boiled down: as §1

The target of experiment [14] is T9, SPDEF (Homo sapiens, UniProt O95238 1-335).
T9 sequence: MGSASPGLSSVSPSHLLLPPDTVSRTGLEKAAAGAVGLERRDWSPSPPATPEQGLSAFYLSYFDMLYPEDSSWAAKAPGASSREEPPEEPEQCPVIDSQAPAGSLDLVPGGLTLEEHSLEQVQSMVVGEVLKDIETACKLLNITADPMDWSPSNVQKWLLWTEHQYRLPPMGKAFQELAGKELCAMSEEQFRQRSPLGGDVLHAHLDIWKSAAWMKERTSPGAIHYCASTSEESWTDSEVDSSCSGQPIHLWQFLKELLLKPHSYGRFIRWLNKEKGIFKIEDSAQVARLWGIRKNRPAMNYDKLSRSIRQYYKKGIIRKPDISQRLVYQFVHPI
Particulars: protein: recombinant; tags: N-terminal GST; dsDNA, one strand shown. The method, boiled down: as §1

Experiment [15] concerns the target T10, ETV7 (Homo sapiens, UniProt Q9Y603 1-341).
T10 sequence: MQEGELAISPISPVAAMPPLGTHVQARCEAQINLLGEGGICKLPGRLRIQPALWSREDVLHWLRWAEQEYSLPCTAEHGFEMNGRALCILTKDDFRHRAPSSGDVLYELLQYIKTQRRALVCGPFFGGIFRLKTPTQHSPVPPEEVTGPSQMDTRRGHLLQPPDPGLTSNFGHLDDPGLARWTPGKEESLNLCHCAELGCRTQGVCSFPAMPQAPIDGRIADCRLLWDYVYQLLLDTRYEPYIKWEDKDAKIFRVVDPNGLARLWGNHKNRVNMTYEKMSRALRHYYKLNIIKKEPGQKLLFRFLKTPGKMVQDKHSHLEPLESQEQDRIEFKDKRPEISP
Particulars: protein: recombinant; tags: N-terminal GST; dsDNA, one strand shown. The method, boiled down:
as §1

Experiment [16] deals with T11, ELF5 (Homo sapiens, UniProt Q9UKW6-2 1-255).
T11 sequence: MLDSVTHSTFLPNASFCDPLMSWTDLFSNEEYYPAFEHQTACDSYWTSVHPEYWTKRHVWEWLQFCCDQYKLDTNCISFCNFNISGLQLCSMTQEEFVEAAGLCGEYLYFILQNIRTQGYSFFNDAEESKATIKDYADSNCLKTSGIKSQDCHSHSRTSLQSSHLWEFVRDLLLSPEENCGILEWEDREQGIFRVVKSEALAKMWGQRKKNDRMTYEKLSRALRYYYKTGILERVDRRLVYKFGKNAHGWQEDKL
The note with it: protein: recombinant; tags: N-terminal GST; dsDNA, one strand shown. The essentials:
as §1

The target of experiment [17] is T12, ETV3 (Homo sapiens, UniProt P41162-2 1-143).
T12 sequence: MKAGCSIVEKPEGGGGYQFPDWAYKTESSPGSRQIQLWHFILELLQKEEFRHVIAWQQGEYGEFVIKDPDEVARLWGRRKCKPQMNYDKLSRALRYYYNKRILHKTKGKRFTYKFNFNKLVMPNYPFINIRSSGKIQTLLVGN
The note with it: protein: recombinant; tags: N-terminal GST; dsDNA, one strand shown. The method, boiled down:
as §1

Experiment [18] has as its target ETV6 (Homo sapiens, UniProt P41212 1-452). The note with it: protein: recombinant; tags: N-terminal GST; dsDNA, one strand shown. The method, boiled down: as §1

Chain of ETV6 (P41212 whole entry): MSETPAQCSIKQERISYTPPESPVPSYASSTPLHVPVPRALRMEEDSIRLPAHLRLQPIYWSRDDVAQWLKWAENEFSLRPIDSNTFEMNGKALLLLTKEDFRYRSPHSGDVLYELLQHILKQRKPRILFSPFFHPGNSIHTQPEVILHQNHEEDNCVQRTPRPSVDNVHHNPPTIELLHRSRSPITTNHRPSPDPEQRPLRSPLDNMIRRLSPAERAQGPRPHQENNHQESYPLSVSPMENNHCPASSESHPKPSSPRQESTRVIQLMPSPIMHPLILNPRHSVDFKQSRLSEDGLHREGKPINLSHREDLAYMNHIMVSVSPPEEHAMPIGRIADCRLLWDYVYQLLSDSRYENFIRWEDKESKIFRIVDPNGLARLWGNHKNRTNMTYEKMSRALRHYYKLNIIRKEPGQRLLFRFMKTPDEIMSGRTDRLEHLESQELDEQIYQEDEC
Chain of HSF1 (Q00613 whole entry): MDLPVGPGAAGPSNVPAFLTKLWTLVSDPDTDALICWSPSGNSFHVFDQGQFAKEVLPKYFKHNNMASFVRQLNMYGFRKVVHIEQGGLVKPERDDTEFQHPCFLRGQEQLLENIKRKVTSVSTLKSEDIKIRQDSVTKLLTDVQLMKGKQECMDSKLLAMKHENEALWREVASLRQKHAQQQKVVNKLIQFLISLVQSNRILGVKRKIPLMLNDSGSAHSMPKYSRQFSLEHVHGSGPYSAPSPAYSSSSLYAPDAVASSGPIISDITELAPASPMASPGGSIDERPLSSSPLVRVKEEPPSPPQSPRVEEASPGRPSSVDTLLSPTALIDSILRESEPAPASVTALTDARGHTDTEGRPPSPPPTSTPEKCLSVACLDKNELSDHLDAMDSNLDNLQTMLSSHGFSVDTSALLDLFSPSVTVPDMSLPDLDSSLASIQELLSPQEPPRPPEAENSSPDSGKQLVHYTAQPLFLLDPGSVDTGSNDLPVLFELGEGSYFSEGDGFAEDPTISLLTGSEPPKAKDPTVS
Chain of CRX (O43186 whole entry): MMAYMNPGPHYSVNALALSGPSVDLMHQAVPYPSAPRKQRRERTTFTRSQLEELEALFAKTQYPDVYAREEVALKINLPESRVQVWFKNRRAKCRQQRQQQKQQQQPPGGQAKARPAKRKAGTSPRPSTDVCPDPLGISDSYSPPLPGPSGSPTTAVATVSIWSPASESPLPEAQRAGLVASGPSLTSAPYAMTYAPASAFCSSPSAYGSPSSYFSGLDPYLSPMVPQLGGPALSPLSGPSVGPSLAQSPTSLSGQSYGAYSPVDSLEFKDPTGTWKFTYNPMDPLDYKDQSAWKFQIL
Chain of ETV1 (P50549 whole entry): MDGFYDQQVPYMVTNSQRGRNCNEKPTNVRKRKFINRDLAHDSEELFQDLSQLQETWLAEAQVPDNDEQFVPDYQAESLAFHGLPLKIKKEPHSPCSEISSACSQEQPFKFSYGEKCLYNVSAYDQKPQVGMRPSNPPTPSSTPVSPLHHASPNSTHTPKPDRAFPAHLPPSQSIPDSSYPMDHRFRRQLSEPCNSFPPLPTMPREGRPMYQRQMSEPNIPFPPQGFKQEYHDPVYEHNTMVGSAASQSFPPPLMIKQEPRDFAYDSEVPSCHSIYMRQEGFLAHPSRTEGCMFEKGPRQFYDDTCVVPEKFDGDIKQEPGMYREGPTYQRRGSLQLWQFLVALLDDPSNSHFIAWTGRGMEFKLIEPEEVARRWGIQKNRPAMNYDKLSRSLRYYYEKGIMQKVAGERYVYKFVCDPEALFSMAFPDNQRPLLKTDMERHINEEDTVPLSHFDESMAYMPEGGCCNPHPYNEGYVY
Chain of ELF4 (Q99607 whole entry): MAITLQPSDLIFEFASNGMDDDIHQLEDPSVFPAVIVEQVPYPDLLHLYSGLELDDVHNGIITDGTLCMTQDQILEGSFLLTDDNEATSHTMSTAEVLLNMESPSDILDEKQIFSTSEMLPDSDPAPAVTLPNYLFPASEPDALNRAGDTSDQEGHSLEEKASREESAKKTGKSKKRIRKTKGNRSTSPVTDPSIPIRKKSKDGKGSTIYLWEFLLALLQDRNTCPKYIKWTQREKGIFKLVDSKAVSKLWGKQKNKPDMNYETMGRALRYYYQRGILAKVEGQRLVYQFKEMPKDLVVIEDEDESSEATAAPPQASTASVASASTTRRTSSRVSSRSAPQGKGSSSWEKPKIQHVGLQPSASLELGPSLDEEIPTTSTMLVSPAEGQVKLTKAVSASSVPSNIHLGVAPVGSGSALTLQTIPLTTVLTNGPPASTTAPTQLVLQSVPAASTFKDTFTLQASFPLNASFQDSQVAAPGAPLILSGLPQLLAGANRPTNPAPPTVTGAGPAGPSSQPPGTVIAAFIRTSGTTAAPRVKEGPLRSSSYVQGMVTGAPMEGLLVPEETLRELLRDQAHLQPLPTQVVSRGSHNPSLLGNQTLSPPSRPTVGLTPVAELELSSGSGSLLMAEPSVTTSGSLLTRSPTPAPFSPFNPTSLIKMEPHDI
Chain of ETV5 (P41161 whole entry): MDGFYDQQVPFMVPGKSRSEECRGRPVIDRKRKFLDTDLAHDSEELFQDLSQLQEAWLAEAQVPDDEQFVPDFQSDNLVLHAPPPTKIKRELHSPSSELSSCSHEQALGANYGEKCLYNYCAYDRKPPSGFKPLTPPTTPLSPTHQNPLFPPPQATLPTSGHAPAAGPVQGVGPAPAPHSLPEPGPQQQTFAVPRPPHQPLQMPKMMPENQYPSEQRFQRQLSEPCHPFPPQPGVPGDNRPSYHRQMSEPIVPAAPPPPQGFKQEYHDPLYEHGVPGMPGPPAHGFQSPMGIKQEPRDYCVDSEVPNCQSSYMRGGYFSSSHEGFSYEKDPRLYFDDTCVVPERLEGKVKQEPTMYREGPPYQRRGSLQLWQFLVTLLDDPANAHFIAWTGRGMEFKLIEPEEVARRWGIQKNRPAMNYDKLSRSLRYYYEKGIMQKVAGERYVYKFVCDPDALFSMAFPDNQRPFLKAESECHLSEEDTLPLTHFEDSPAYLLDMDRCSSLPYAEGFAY

Turning to GATCTT, the binding signal is 1.14 fold enrichment (6-mer frequency, TF over GST control) in experiment [1]; 1.21 fold enrichment (6-mer frequency, TF over GST control) in [2]; 1.62 fold enrichment (6-mer frequency, TF over GST control) in [3]; 1.42 fold enrichment (6-mer frequency, TF over GST control) in experiment [4]; 1.26 fold enrichment (6-mer frequency, TF over GST control) in experiment [5]; 1.23 fold enrichment (6-mer frequency, TF over GST control) in [6]. For the same sequence, the binding signal in experiment [7] was 1.18 fold enrichment (6-mer frequency, TF over GST control); in [8], 1.43 fold enrichment (6-mer frequency, TF over GST control); in experiment [9], 1.71 fold enrichment (6-mer frequency, TF over GST control); in [10] it was 1.25 fold enrichment (6-mer frequency, TF over GST control); in experiment [11], 1.15 fold enrichment (6-mer frequency, TF over GST control); in experiment [12] it was 1.15 fold enrichment (6-mer frequency, TF over GST control). Also, the binding signal in [13] was 1.15 fold enrichment (6-mer frequency, TF over GST control); in experiment [14], 1.42 fold enrichment (6-mer frequency, TF over GST control); in [15], 1.28 fold enrichment (6-mer frequency, TF over GST control); in [16], 1.29 fold enrichment (6-mer frequency, TF over GST control); in experiment [17], 1.24 fold enrichment (6-mer frequency, TF over GST control); in [18], 1.14 fold enrichment (6-mer frequency, TF over GST control).
